# Most compounds without a hit are left out; they make up all but 17% or so of the library.
# S2 tox: Viability Counterscreen for Primary qHTS for Inhibitors of ATXN expression. S2 cells (HEK-293 line with an ATXN2-luciferase reporter) viability, CellTiter-Fluor protease fluorescence, 24 h. Potency, µM (doses to about 56.7 µM), actives largely listed as cytotoxic. hit rate 0.49% among 400,000. AID 651635, 2014; further: nearly all actives have a fitted effect of over 40% in size
# DT40 TDP1 CPT: qHTS for Inhibitors of human tyrosyl-DNA phosphodiesterase 1 (TDP1): qHTS in cells in presence of CPT. chicken DT40 Tdp1-/-;hTDP1 cells + 20 nM CPT, ATP luminescence, 48 h. Potency, µM (doses to about 46.2 µM), actives largely listed as inhibitors. hit rate 12% among 420,000. AID 686979, 2013; further: nearly all actives have a fitted effect of over 55% in size
#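 Cell growth measured by CellTiter-Glo luminescence after a minimum 48 h, 37 C compound exposure with 20 nM CPT in Tdp1-knockout DT40 cells stably expressing hTDP1, seeded 400/well; qHTS titration format.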
# HepG2 tox: qHTS for Inhibitors of TGF-b: Cytotox Counterscreen | HepG2 CAGA-GFP viability, ATP luminescence, 18 h | Potency, µM (highest dose often 46.1 µM), most hits filed as cytotoxic | hit rate 0.76% among 410,000
#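 HepG2 CAGA-GFP cells (1000/well, DMEM with 1% FBS) received compound, then TGF-beta at 500 pg/mL final, and were incubated 18 hours at 37 degrees C. Viability was read by CellTiter-Glo luminescence. Media-only wells were set as complete cell-killing and DMSO as no toxicity.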
# TGFb SMAD3 inh: qHTS for Inhibitors of TGF-b; HepG2 CAGA-GFP TGF-b/SMAD3 reporter, GFP fluorescence, 18 h; TGF-beta stimulated, 500 pg/mL final; hit rate 1.2% among 410,000; Potency, µM (highest dose often 46.1 µM), hits mostly inhibitors; AID 588855, 2011; further: nearly all actives have a fitted effect of over 65% in size
#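 Read-out: total well GFP (ex488/em500-530) summed from mean per-cell fluorescence. Cells: HEPG2 CAGA-GFP, 1% FBS DMEM, 18 h at 37 degrees C with 500 pg/mL final TGF-beta. Unstimulated wells served as the full-inhibition control; stimulated DMSO wells = 0%.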
# ATXN2 expr inh: Primary qHTS for Inhibitors of ATXN expression | HEK-293 ATXN2-luciferase reporter, luminescence, 24 h | Potency, µM (titrated, usually from 57 µM), usual class: inhibitors | hit rate 0.72% among 360,000; further: nearly all actives have a fitted effect of over 55% in size
#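 qHTS (up to 57 uM final) was run with 24 h compound exposure of reporter cells at 37 °C. Each well was multiplexed: SteadyGlo luminescence measured ATXN2-luciferase expression after a fluorogenic Gly-Phe-AFC viability readout (25 uM final).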
# TDP1 cell noCPT: qHTS for Inhibitors of human tyrosyl-DNA phosphodiesterase 1 (TDP1): qHTS in cells in absence of CPT; hit rate 15% among 420,000; DT40 Tdp1-/- hTDP1 cells, no CPT, ATP luminescence, 48 h; Potency, µM (highest dose often 46.2 µM), most hits filed as inhibitors; further: nearly all actives have a fitted effect of over 55% in size
#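 Chicken DT40 Tdp1-/- cells stably complemented with human TDP1 were seeded at 400 cells/well with DMSO in place of 20 nM camptothecin. After compound pinning, cells grew at least 48 hr at 37 °C; viability read by CellTiter-Glo luminescence.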
# A number is an active result; - = inactive; ? = inconclusive; . = no result given. The call rests on the fitted dose curve; in most records, active means well fitted curve in the direction sought with a large enough effect; inconclusive means small, poorly fitted or top-dose-only effect, or another doubt; inactive means no such curve, though single readings can be large; an effect the other way counts as inactive or inconclusive.
SMILES,S2 tox,DT40 TDP1 CPT,HepG2 tox,TGFb SMAD3 inh,ATXN2 expr inh,TDP1 cell noCPT
Cc1nc(/N=C(\N)NC(=O)c2ccccc2)nc2ccccc12,-,29µM,-,?,-,?
CCC1(c2ccc(F)cc2)NC(=O)N(CC(=O)NCc2ccc(C)cc2)C1=O (stereo not given),-,-,-,-,-,-
COc1ccc(C(O)c2nc(-c3cnc4ccccc4c3)cs2)cc1 (stereo not given),?,?,-,-,-,15µM
CC(C)(C)CN1C(=O)C(=O)NC[C@@H]1CC1CCCCC1,-,-,.,.,-,-
Cc1ccc(NC(=O)Cn2c(O)c(N=NC(=O)c3ccncc3)c3ccccc32)cc1,?,?,-,-,-,-
CCOC(=O)[C@@H]1[C@H]2COc3ccccc3[C@@H]2N2C(=O)N(c3ccc(C(F)(F)F)cc3)C(=O)[C@]12C,-,18.4µM,-,-,-,?
CCCC(C)NC(=O)CSc1nc(-c2ccccc2)cn1N (stereo not given),-,?,-,-,-,?
COc1ccc(CCN2CC(O)=C(c3nc4ccccc4c(=O)[nH]3)C2=N)cc1OC,-,?,-,-,-,18µM
COc1ccc(CNC(=O)CCc2c(C)nc3cc(-c4ccc(OC)cc4OC)nn3c2C)cc1,-,?,-,-,-,?
Cc1cc(Cl)ccc1C(=O)C1CCCN(C(=O)c2cc(C(C)C)no2)C1 (stereo not given),-,?,-,-,-,-
Cc1ccc(S(=O)(=O)N2CCN(C(=O)COC(=O)C3(C)CC3(Cl)Cl)CC2)c(C)c1 (stereo not given),-,23µM,-,-,-,?
Cc1ccc2cc(CCNS(=O)(=O)c3ccc(F)cc3)c(=O)[nH]c2c1C,-,20.6µM,-,-,-,18.4µM
Cc1nn(CC(=O)Nc2ccc(N3CCOCC3)cc2)c(C)c1Cl,-,-,-,-,-,-
COCOc1ccc(C2CC(=O)c3c(OCOC)cc(OCOC)cc3O2)cc1 (stereo not given),-,-,-,-,-,?
O=C(C[n+]1cc(-c2ccc(Cl)c(Cl)c2)n2c1CCC2)N1c2ccccc2Sc2ccccc21,-,16µM,-,?,-,23µM
CS(=O)(=O)c1ccc(C(=O)Nc2cc(S(C)(=O)=O)ccc2Cl)cc1,-,-,-,-,-,-
Cc1ccc(S(=O)(=O)N2C[C@H]3n4c(=O)ccc(=O)n4C[C@H](OC(=O)NCc4ccccc4)[C@@]3(O)C2)cc1,?,?,-,-,-,26µM
O=C(/C=C/c1cccc(F)c1)OCC(=O)N1CCCC1,-,?,-,-,-,?
CCOC(=O)C1CCCC(NS(=O)(=O)c2ccc(NC(C)=O)cc2)C1 (stereo not given),-,?,-,11µM,-,-
O=C(O)CCN(CCC(=O)O)c1ccc(/C=C/c2ccnc3ccccc23)cc1,.,-,-,-,.,-
CCOc1ccc(C2=CC(=O)C[C@H](c3ccc(OC)cc3)C2)cc1,-,-,-,-,-,-
COc1ccc(CCCNC(=O)C2Cc3c(-c4cccc(C(C)=O)c4)ccnc3O2)cc1 (stereo not given),?,3.7µM,-,?,-,4.6µM
COc1cccc(-c2csc(N3CCN(C(=O)Nc4ccc(Cl)cc4)CC3)n2)c1,?,?,-,?,.,?
O=C(CCS(=O)(=O)c1ccc(F)cc1)Nc1nnc(-c2ccco2)o1,-,?,-,?,-,?
Cc1ccc(C2=CSC3=NNC4(CCCCC4)NN23)cc1,-,?,-,-,.,23µM

# High-throughput results as filed in PubChem BioAssay.
